PubChem BioAssay (NCATS)
Results filed as inconclusive are left out. Where a call stands in place of a potency, no number is given. Values without a mark were called inactive. Active and inactive are the calls of the source. Calls follow the shape of the dose curve; as a rule, active = well fitted curve in the direction sought with a large enough effect; inconclusive = small, poorly fitted or top-dose-only effect, or another doubt; inactive = no such curve, though single readings can be large; an effect the other way counts as inactive or inconclusive.

Assays:
[1] = target: Rap guanine nucleotide exchange factor 3 (Homo sapiens) (UniProt O95398); test: Confirmatory qHTS for agonist of cAMP-regulated guanine nucleotide exchange factor 3 (EPAC1) (AID 1645881);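 also: EPAC1 catalysed release of BODIPY-GDP from Rap1B seen as fluorescence loss; nearly all actives have a fitted effect of over 75% in size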
Sequence of Rap guanine nucleotide exchange factor 3 (Homo sapiens) (O95398 whole entry, looked up): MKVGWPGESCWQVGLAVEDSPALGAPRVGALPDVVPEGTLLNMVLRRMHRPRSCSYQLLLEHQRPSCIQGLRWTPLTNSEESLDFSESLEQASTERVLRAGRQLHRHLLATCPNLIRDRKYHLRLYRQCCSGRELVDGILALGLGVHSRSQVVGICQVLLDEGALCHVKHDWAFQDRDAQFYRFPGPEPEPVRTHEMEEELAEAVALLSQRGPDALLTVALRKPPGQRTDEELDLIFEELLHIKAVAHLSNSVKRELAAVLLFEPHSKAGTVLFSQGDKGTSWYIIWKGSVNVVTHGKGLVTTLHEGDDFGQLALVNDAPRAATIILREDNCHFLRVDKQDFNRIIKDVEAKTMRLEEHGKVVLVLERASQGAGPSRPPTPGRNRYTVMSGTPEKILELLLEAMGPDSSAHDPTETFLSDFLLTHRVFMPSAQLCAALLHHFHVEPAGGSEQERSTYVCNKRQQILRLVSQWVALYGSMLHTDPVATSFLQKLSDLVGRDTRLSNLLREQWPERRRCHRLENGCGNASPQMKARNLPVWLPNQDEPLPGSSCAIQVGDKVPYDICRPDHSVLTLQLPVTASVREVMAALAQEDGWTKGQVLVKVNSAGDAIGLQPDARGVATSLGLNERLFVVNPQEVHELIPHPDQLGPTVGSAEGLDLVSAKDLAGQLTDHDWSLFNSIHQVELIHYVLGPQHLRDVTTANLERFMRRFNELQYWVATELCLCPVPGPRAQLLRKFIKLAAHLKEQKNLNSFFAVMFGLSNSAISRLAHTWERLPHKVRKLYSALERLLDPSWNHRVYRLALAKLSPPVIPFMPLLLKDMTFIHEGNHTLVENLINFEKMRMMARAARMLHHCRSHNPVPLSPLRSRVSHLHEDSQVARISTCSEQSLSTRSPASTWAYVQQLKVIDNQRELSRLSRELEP

[2] = target: Rap guanine nucleotide exchange factor 4 (Homo sapiens) (UniProt Q8WZA2); test: Confirmatory qHTS for agonist of cAMP-regulated guanine nucleotide exchange factor 4 (EPAC2) (AID 1645884);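 also: nucleotide exchange releases bodipy-GDP from Rap1 and this lowers its fluorescence; nearly all actives have a fitted effect of over 65% in size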
Sequence of Rap guanine nucleotide exchange factor 4 (Homo sapiens) (Q8WZA2 whole entry, looked up): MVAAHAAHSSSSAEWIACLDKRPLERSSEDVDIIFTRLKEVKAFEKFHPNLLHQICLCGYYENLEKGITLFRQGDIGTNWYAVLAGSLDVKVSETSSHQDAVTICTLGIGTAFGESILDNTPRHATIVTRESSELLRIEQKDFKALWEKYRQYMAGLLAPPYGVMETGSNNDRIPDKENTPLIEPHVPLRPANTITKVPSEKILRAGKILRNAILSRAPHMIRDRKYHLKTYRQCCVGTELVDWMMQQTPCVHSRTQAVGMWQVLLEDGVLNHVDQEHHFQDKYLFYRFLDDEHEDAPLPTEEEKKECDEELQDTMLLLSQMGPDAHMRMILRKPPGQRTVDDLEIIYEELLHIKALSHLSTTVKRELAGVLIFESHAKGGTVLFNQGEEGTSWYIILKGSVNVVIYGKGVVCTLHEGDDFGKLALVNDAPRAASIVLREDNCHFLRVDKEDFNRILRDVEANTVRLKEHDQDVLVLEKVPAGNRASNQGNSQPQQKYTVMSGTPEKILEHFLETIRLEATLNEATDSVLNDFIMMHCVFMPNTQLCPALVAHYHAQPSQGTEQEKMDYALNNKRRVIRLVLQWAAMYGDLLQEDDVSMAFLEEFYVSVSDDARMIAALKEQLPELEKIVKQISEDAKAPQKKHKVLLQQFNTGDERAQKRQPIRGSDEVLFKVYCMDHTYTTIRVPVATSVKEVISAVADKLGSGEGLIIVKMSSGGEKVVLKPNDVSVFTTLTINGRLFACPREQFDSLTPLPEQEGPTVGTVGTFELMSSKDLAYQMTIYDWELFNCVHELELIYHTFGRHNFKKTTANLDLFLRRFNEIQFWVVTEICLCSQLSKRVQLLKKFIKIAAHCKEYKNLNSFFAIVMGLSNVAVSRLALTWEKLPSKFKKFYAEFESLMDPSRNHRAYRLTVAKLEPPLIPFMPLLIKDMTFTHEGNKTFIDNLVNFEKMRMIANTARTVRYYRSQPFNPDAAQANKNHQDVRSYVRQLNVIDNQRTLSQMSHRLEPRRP

[3] = target: Rap guanine nucleotide exchange factor 4 (Homo sapiens) (UniProt Q8WZA2); test: Confirmatory qHTS for antagonist of cAMP-regulated guanine nucleotide exchange factor 4 (EPAC2) (AID 1645885); also: nearly all actives have a fitted effect of over 25% in size; also: potency is read from the fitted curve at half-maximal effect

SMILES | Potency [1] | Potency [2] | Potency [3] | activation [2]
Cc1ccc(NCc2nc3ccccc3n2CCOc2ccccc2)cc1 | inactive | inactive | inactive | 
O=S1(=O)CCOC[C@H](CC2CCCCC2)N1Cc1cccc(C(F)(F)F)c1 | inactive |  | inactive | 4.69% [at 17.1 µM, percent relative to cAMP agonist control]
CC(=O)N1CCC[C@H]1C(=O)NCC1Cc2cc(-c3cccc(OC(F)(F)F)c3)ccc2O1 (some centres undefined) | inactive | inactive | 44.1 µM (active) | 
COc1ccc(S(=O)(=O)Nc2ccc3cn[nH]c3c2)cc1C | inactive | inactive | 67.5 µM (active) | 
COc1ccc(NC(=O)CSc2nc(O)cc(=O)n2-c2ccc(OC)cc2)cc1 | inactive | inactive | inactive | 
O=C1Cc2ccccc2C(=O)N1 | inactive | inactive | inactive | 
Cc1ccccc1CN1C(=O)C(C)Sc2ccc(-c3ccco3)cc21 (centres undefined) | inactive | inactive | inactive | 
CN(CC(=O)Nc1ccc(Cl)c(C(F)(F)F)c1)CC(=O)NC1CCCCC1 | inactive | inactive | inactive | 
COc1ccc(C(=O)CC2(O)C(=O)N(Cc3cccc(C(F)(F)F)c3)c3ccccc32)cc1 (centres undefined) | inactive | inactive | inactive | 
O=C(Nc1sc2c(c1C(=O)O)CCCC2)c1ccc(Cl)cc1 | inactive |  | inactive | 1.39% [at 17.1 µM, percent relative to cAMP agonist control]
COC(=O)c1ccc(CSc2nc3scc(-c4cccs4)c3c(=O)[nH]2)o1 | inactive | inactive | inactive | 
CC(C)C[C@H]1COCCS(=O)(=O)N1Cc1cccc(C(F)(F)F)c1 | inactive | inactive | inactive | 
CN(C)c1ccc(C(=O)Nc2sc(Nc3ccccc3)nc2C(N)=O)cc1 | inactive | inactive | inactive | 
COc1cc(CNc2ccc(O)cc2)cc(Br)c1OCc1ccccc1F | inactive |  | inactive | 0.373% [at 17.1 µM, percent relative to cAMP agonist control]
CCCCC[C@H]1CN(Cc2ccccc2)C(=O)[C@@H]1CC(=O)NCc1ccc(OC)cc1 | inactive | inactive | 44.1 µM (active) | 
COC(=O)[C@]12CCCCC=C1N(Cc1ccco1)C(=O)[C@H](CC(=O)NCc1cccs1)C2 | inactive | inactive | inactive | 
Oc1ccc(N=Cc2ccc(OCc3ccccc3)cc2)cc1 | inactive |  | inactive | 11.9% [at 17.1 µM, percent relative to cAMP agonist control]

SMILES | Potency [1] | Potency [2] | Potency [3] | activation [2]
C#CCN(Cc1nc(N2CCOCC2)c2ccc(Cl)cc2n1)Cc1ccco1 | inactive | inactive | 17.5 µM (active) | 
O=C1CCCC2=C1CC(C(=O)OCc1ccccc1)C(=O)N2Cc1ccccc1 (centres undefined) | inactive |  | inactive | 0% [at 17.1 µM, percent relative to cAMP agonist control]
Cc1cc(C)cc(OCC(=O)OCC(=O)NC2CCCCCCC2)c1 | inactive | inactive | inactive | 
Cc1ccc(NS(=O)(=O)c2ccc(C(=O)N3CC(C)CC(C)C3)cc2)cc1 (centres undefined) | inactive | inactive | inactive | 
CN(c1ccccc1)c1ccc(/C=C(/CCC(=O)O)c2nc3ccccc3s2)cc1[N+](=O)[O-] | inactive | inactive | inactive | 
COc1ccc(SC[C@H](C)CN2CC[C@H](C(C)(C)C)CCC2=O)cc1 | inactive | inactive | 35 µM (active) | 
O=C(O)c1ccc(/C=N/NC(=O)c2cc(-c3ccc4c5c(cccc35)CC4)n[nH]2)cc1 | inactive | inactive | inactive | 
Cn1c(N)c(C(=O)COC(=O)CCCOc2ccc(Cl)cc2Cl)c(=O)n(C)c1=O | inactive | inactive | 37.9 µM (active) | 
Cc1cccc(CN2Cc3cccc4c3[C@H](C=CC4)CC2=O)c1 | inactive | inactive | 44.1 µM (active) | 
CC(NS(=O)(=O)OCC(Cl)(Cl)Cl)c1ccc(C(C)(C)C)cc1 (centres undefined) | inactive |  | inactive | 4.78% [at 17.1 µM, percent relative to cAMP agonist control]
COC(=O)c1c(NC(=O)COC(=O)c2ccc(NC(=O)CC#N)cc2)sc2c1CCCCC2 | inactive | inactive | inactive | 
Cc1cccc(N(C)S(=O)(=O)c2c[nH]c3ccc([N+](=O)[O-])cc23)c1 | inactive | inactive | inactive | 
COC(=O)c1ccc2c(=O)n(CCCCCC(=O)N3CCN(c4cc(C)ccc4C)CC3)c(=O)[nH]c2c1 | inactive | inactive | inactive | 
Cc1cccc(NC(=O)CSCC(=O)Nc2cccc(S(=O)(=O)N3CCCCCC3)c2)c1 | inactive |  | inactive | 8.94% [at 17.1 µM, percent relative to cAMP agonist control]
COC(=O)[C@H](Cc1ccccc1)NC(=O)c1ccc2ccccc2n1 | inactive |  | inactive | 3.75% [at 17.1 µM, percent relative to cAMP agonist control]
Cc1nc2c(OCc3ccc(OC(F)F)cc3)cccn2c1N(C)C(=O)CCC1CCCC1 | inactive | inactive | 26.9 µM (active) | 
